Laboratory results: PubChem BioAssay (NCATS)
Inconclusive results are not listed. The source made the active and inactive calls. Calls come from the whole dose curve; as a rule, active = well fitted inhibition curve with a large enough effect; inconclusive = small, poorly fitted or top-dose-only effect; inactive = flat fitted curve, though single readings scatter.

What was measured:
Experiment in all cases: qHTS profiling for inhibitors of Plasmodium falciparum proliferation (AID 504749); note: nearly all actives have a fitted effect of over 60% in size
Settings in all cases: P. falciparum in erythrocytes, SYBR Green DNA, 72 h; series mostly up to 28.7 µM
3D7 = test system: 3D7
Summary of the method: (§1)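 P. falciparum-infected erythrocytes (0.3% parasitemia, 2.5% hematocrit) incubated with compound 72 h at 37 C, 5% CO2. Parasite DNA detected by SYBR Green after lysis, overnight at room temperature; normalised to 0.29 uM artemisinin and DMSO.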

C2A = test system: C2A
Summary of the method: as §1

CP191 = test system: CP191
Summary of the method: as §1

CP194 = test system: CP194
Summary of the method: as §1

CP237 = test system: CP237
Summary of the method: as §1

CP250 = test system: CP250
Summary of the method: as §1

CP256 = test system: CP256
Summary of the method: as §1

CP268 = test system: CP268
Summary of the method: as §1

CP305 = test system: CP305
Summary of the method: as §1

Dd2 = test system: Dd2
Summary of the method: as §1

HB3 = test system: HB3
Summary of the method: as §1

P94_40 = test system: P94_40
Summary of the method: as §1

PC15 = test system: PC15
Summary of the method: as §1

SC27B = test system: SC27B
Summary of the method: as §1

TAB113 = test system: TAB113
Summary of the method: as §1

TAB165 = test system: TAB165
Summary of the method: as §1

CP192 = test system: CP192
Summary of the method: as §1

CP315 = test system: CP315
Summary of the method: as §1

JCK = test system: JCK
Summary of the method: as §1

PC49 = test system: PC49
Summary of the method: as §1

Measured: Potency
Potency is the fitted concentration of half-maximal effect.

CCC(=O)O[C@]1(C(=O)CCl)[C@@H](C)CC2C3C[C@H](F)C4=CC(=O)C=CC4(C)[C@@]3(F)C(O)CC21C (some centres not stated)
active: 3D7 11200 nM | C2A 12600 nM | CP191 7940 nM | CP194 15100 nM | CP237 3550 nM | CP250 12600 nM | CP256 11200 nM | CP268 12000 nM | CP305 12000 nM | Dd2 7940 nM | HB3 12600 nM | P94_40 8910 nM | PC15 8910 nM | SC27B 7940 nM | TAB113 8910 nM | TAB165 10000 nM

CC1C(=O)C(=O)C=CN1C (configuration not stated)
inactive: all assays above

OCC1OC(O)C(O)C(O)C1O (configuration not stated)
inactive: all assays above

OCC(CO)NC1C[C@](O)(CO)[C@@H](O)[C@H](O)[C@H]1O (some centres not stated)
inactive: all assays above

CCCCCOC(=O)Nc1nc(=O)n(C2O[C@H](C)[C@@H](O)[C@@H]2O)cc1F (some centres not stated)
active: CP191 8910 nM
not listed: CP237 | CP256
inactive: all other assays above

CCC(C(=O)C(C)C(O)C(C)CCc1ccc(C)c(O)c1C(=O)O)C1OC(CC)(C2CC[C@@](O)(CC)C(C)O2)CC1C (some centres not stated)
active: 3D7 447 nM | C2A 794 nM | CP191 708 nM | CP194 849 nM | CP237 562 nM | CP250 1000 nM | CP256 1000 nM | CP268 849 nM | CP305 675 nM | CP315 849 nM | Dd2 794 nM | HB3 631 nM | JCK 8910 nM | P94_40 316 nM | PC15 1410 nM | PC49 2000 nM | SC27B 447 nM | TAB113 891 nM | TAB165 355 nM

O=C(O)C(O)c1ccccc1 (configuration not stated)
not listed: CP256
inactive: all other assays above

Cc1onc(-c2c(F)cccc2Cl)c1C(=O)NC1C(=O)N2C1SC(C)(C)C2C(=O)O (configuration not stated)
inactive: all assays above

NC(=O)OC[C@@H]1[C@H](NC(=O)/C(=N/OCC(=O)O)c2csc(N)n2)C(=O)N1S(=O)(=O)O
not listed: CP268 | JCK
inactive: all other assays above

CC(C)C(=O)OCC(=O)[C@@]12OC(C3CCCCC3)O[C@@H]1CC1C3CCC4=CC(=O)C=C[C@]4(C)C3[C@@H](O)C[C@@]12C (some centres not stated)
active: 3D7 1000 nM | C2A 1260 nM | CP191 708 nM | CP237 1410 nM | CP250 1120 nM | CP256 1120 nM | CP305 849 nM | Dd2 1410 nM | HB3 1120 nM | JCK 2510 nM | P94_40 891 nM | PC15 1580 nM | PC49 1120 nM | SC27B 1260 nM | TAB113 1120 nM | TAB165 891 nM

C/C(=C(/CCO)SS/C(CCO)=C(\C)N(C=O)Cc1cnc(C)nc1N)N(C=O)Cc1cnc(C)nc1N
inactive: all assays above

CC[C@@]1(O)CC2CN(CCc3c([nH]c4ccccc34)[C@](C(=O)OC)(c3cc4c(cc3OC)N(C)C3[C@@](O)(C(=O)OC)C(OC(C)=O)[C@]5(CC)C=CCN6CC[C@@]43C65)C2)C1 (some centres not stated)
active: 3D7 2000 nM | C2A 2820 nM | CP191 2820 nM | CP192 3380 nM | CP194 3790 nM | CP237 794 nM | CP250 3550 nM | CP256 3160 nM | CP305 3790 nM | CP315 3380 nM | Dd2 355 nM | JCK 6310 nM | P94_40 3550 nM | SC27B 2820 nM | TAB113 3980 nM | TAB165 3550 nM

CC1(C)CC1C(=O)N/C(=C/CCCCSCC(N)C(=O)O)C(=O)O (configuration not stated)
inactive: all assays above
